# According to the supplement of paper PMC10849652:
# Targets with a hit are over-represented here; the source holds about 7,900 in all. About 0.6% of all pairs of compound and target were hits. A number with no mark means an inactive call.
# Legend:
# Assay in all cases: log2 fold change, soluble protein after heating vs DMSO (PISA); higher = thermal stabilisation; K562 cells, 10 uM, 30 min; active = over 0.2 and 3.5 SD of the protein, either way, in both replicates (recomputed)
# [1] = compound: COC1=CC=C(C=C1)CN2C=CC3=C2C=C(C=C3)C(=O)NO
# How it was run: (§1)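 K562 cells (2×10^6 cells/mL) were treated with 10 μM compound for 30 min, and aliquots were heated for 3 min over 48°C-58°C. Pooled aliquots were extracted in PBS with 0.5% NP-40 at 4°C, and the supernatant after 21,000xg for 90 min was measured by TMTpro 16plex LC-MS/MS with channel sums equalised. Reported thermal stability, relative to control samples and from duplicates, is a log2 fold change.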
# filanesib = compound: CON(C)C(=O)N1N=C(c2cc(F)ccc2F)S[C@@]1(CCCN)c1ccccc1 [filanesib]
# How it was run: as §1
# zotarolimus = compound: CO[C@H]1C[C@@H]2CC[C@@H](C)[C@@](O)(O2)C(=O)C(=O)N2CCCC[C@H]2C(=O)O[C@H]([C@H](C)C[C@@H]2CC[C@H](n3cnnn3)[C@H](OC)C2)CC(=O)[C@H](C)/C=C(\C)[C@@H](O)[C@@H](OC)C(=O)[C@H](C)C[C@H](C)/C=C/C=C/C=C/1C [zotarolimus]
# How it was run: as §1
# idasanutlin = compound: COc1cc(C(=O)O)ccc1NC(=O)[C@@H]1N[C@@H](CC(C)(C)C)[C@](C#N)(c2ccc(Cl)cc2F)[C@H]1c1cccc(Cl)c1F [idasanutlin]
# How it was run: as §1
# alisertib = compound: COc1cc(Nc2ncc3c(n2)-c2ccc(Cl)cc2C(c2c(F)cccc2OC)=NC3)ccc1C(=O)O [alisertib]
# How it was run: as §1
# [2] = compound: COc1cc2nc(-c3cc(F)ccc3O)nc(N[C@@H]3CNC[C@H]3C(C)(C)O)c2cc1OC
# How it was run: as §1
# gefitinib = compound: COc1cc2ncnc(Nc3ccc(F)c(Cl)c3)c2cc1OCCCN1CCOCC1 [gefitinib]
# How it was run: as §1
# [3] = compound: COc1cccc2cc(-c3nc([C@H]4CC[C@H](C(=O)O)CC4)n4ncnc(N)c34)[nH]c12
# How it was run: as §1
# lapatinib = compound: CS(=O)(=O)CCNCc1ccc(-c2ccc3ncnc(Nc4ccc(OCc5cccc(F)c5)c(Cl)c4)c3c2)o1 [lapatinib]
# How it was run: as §1
# pictilisib = compound: CS(=O)(=O)N1CCN(Cc2cc3nc(-c4cccc5[nH]ncc45)nc(N4CCOCC4)c3s2)CC1 [pictilisib]
# How it was run: as §1
# Chain of UniProt P01116 (P01116 whole entry, looked up): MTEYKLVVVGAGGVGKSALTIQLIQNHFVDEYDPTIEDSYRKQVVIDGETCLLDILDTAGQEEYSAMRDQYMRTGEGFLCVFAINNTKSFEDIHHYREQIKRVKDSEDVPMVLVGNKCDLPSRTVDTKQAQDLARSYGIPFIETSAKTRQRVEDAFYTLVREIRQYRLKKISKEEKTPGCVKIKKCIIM
# Chain of UniProt Q14739 (Q14739 whole entry, looked up): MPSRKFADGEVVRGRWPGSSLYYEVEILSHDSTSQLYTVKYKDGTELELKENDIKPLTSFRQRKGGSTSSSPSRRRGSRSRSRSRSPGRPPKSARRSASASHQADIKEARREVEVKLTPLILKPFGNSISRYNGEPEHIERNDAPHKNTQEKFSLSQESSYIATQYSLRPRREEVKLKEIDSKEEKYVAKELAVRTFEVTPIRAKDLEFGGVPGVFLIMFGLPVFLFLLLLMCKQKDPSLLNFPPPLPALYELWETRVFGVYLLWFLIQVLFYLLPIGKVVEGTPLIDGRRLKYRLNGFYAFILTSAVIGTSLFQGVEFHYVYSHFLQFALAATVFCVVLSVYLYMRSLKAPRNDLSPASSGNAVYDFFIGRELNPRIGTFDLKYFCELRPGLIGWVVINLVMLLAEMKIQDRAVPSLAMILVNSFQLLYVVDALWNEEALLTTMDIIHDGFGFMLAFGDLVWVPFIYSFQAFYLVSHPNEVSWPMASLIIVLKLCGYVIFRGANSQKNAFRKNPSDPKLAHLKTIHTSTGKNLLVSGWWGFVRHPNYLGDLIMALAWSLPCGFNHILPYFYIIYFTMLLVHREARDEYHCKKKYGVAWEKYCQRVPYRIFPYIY
# Chain of UniProt O43513 (O43513 whole entry, looked up): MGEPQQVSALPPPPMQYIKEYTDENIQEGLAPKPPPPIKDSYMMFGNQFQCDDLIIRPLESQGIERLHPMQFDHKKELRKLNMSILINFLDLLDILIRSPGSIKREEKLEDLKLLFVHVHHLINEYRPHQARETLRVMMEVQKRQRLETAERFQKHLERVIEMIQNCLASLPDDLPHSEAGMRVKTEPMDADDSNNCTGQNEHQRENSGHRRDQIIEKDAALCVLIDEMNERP
# Chain of UniProt Q13163 (Q13163 whole entry, looked up): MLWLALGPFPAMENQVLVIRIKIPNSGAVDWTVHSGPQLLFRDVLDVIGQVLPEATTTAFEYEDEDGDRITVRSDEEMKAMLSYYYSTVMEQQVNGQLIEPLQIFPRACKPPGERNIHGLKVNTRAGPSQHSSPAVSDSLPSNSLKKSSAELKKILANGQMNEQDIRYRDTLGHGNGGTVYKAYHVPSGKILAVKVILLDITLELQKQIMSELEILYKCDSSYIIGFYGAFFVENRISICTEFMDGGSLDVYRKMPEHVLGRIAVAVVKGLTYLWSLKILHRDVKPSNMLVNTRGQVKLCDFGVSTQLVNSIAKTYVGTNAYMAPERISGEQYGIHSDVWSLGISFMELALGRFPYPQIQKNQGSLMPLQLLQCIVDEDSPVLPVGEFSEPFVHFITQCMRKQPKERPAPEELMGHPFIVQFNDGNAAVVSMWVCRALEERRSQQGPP
# Chain of UniProt P07948 (P07948 whole entry, looked up): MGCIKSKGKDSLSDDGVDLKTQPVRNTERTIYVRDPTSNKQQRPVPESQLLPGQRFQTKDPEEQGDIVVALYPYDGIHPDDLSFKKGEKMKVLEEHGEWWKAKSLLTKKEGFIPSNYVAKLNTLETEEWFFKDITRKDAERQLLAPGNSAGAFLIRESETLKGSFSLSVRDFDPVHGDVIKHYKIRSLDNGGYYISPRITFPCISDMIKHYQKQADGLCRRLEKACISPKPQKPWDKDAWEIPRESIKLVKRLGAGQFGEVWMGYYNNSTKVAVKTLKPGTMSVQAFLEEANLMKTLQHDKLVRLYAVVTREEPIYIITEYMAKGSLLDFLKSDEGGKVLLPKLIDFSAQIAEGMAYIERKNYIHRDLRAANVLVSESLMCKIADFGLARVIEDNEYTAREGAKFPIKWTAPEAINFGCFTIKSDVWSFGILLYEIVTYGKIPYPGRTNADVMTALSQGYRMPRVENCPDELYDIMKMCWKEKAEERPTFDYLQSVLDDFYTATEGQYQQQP
# Chain of UniProt P17936 (P17936 whole entry, looked up): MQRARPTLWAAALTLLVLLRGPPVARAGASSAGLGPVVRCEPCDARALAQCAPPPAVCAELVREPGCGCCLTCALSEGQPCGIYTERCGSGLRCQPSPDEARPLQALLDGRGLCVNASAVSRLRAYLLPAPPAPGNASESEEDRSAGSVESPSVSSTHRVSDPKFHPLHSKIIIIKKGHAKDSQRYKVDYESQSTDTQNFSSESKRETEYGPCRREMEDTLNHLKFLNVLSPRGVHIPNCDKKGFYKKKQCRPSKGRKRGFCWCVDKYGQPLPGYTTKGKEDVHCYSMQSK
# Chain of UniProt P08514 (P08514 whole entry, looked up): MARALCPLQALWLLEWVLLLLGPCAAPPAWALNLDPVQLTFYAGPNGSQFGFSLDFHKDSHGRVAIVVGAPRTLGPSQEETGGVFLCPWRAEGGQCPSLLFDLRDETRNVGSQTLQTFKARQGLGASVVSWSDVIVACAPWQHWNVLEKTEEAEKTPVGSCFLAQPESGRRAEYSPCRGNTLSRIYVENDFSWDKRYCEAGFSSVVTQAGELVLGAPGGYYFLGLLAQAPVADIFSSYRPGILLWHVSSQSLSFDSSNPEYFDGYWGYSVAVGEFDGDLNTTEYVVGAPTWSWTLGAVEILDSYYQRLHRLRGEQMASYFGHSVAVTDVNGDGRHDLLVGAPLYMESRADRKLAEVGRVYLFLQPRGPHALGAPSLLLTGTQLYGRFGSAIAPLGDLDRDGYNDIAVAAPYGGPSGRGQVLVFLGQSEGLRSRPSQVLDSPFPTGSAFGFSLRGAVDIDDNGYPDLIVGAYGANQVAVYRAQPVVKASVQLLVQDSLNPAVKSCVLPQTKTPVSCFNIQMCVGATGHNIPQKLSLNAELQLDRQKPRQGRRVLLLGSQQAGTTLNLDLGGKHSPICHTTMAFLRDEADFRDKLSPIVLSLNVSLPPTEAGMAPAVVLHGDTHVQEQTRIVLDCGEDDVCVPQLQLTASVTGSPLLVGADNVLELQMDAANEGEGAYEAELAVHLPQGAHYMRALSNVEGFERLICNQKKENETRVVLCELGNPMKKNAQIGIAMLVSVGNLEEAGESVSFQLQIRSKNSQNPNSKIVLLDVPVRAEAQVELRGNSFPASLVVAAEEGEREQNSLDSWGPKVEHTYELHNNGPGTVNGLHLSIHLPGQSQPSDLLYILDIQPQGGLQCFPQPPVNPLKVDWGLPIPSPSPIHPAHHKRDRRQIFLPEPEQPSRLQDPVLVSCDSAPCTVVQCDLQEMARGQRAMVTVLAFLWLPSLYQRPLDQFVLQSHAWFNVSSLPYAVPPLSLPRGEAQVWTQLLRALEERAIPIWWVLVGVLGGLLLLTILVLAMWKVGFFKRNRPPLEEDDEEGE
# Chain of UniProt P13473 (P13473 whole entry, looked up): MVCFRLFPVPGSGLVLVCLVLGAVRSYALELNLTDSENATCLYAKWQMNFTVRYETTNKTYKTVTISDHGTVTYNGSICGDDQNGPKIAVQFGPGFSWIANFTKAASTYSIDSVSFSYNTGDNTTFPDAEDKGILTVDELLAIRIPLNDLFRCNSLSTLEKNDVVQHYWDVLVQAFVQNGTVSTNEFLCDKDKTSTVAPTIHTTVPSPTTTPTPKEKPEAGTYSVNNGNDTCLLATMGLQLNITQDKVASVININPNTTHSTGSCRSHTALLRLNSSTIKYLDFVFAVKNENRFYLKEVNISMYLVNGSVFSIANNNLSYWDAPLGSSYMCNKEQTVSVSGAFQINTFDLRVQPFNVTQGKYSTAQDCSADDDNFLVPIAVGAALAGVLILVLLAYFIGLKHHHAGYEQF
# Chain of UniProt Q9NQG6 (Q9NQG6 whole entry, looked up): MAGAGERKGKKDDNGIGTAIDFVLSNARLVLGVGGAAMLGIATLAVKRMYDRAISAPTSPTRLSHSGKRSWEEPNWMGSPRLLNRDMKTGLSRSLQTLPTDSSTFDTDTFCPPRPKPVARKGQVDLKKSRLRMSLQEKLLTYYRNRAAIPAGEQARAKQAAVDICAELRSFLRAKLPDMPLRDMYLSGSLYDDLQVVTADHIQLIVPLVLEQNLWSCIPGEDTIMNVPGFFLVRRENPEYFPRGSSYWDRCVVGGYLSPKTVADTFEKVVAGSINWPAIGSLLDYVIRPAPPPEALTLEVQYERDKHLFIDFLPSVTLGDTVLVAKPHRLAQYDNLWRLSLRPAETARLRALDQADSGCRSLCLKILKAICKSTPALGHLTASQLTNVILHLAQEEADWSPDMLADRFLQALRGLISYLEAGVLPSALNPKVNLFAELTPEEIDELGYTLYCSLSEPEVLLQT
# Chain of UniProt Q8NC54 (Q8NC54 whole entry, looked up): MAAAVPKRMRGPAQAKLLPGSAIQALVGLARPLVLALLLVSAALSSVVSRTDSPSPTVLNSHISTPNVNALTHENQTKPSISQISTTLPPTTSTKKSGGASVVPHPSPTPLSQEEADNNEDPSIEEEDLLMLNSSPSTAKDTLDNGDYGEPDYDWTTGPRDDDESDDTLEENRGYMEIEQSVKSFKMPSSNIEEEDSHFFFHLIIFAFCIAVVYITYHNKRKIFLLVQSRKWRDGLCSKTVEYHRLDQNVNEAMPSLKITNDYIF
# Chain of UniProt P51884 (P51884 whole entry, looked up): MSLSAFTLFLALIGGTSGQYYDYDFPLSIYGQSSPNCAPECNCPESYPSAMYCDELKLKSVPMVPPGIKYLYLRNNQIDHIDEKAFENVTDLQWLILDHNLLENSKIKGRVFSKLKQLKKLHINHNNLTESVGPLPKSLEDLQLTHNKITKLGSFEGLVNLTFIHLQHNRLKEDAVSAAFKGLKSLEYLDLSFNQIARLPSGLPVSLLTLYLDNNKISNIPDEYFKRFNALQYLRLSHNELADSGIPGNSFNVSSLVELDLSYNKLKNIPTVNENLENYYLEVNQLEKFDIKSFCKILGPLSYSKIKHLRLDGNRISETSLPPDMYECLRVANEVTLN
# Chain of UniProt Q8WV07 (Q8WV07 whole entry, looked up): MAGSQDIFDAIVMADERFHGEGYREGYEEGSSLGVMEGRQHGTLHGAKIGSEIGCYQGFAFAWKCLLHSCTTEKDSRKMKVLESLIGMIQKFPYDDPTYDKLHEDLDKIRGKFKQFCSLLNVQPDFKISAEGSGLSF
Target,log2 fold change [1],log2 fold change (filanesib),log2 fold change (zotarolimus),log2 fold change (idasanutlin),log2 fold change (alisertib),log2 fold change [2],log2 fold change (gefitinib),log2 fold change [3],log2 fold change (lapatinib),log2 fold change (pictilisib)
LTO1 (UniProt Q8WV07),-0.06,-0.06,0.062,-0.093,0.118,0.036,0.017,-0.001,-0.016,0.038
"LRBA, A0A494BZW2",0.006,-0.136,-0.127,-0.207,0.001,0.453,-0.026,0.046,-0.097,0.095
LBR (UniProt Q14739),-0.075,-0.065,-0.008,-0.196,-0.019,0.079,0.034,0,-0.081,-0.191
KIF2C (UniProt Q99661),0.063,-0.033,0.001,-0.046,-0.008,0.09,0.006,-0.081,-0.048,0.008
MAD2L1 (UniProt Q13257),-0.024,-0.042,0.034,-0.12,-0.003,0.048,0.008,0.01,-0.064,0.024
MIEF1 (UniProt Q9NQG6),0.053,-0.18,0.006,-0.066,-0.033,-0.382 (active),0.051,0.001,0.004,-0.027
MED7 (UniProt O43513),-0.021,-0.01,0.07,-0.159,,-0.049,-0.022,,-0.116,
KEAP1 (UniProt Q14145),0.005,0.028,0.036,-0.019,-0.018,0.005,0.03,-0.066,0.007,-0.02
MED22 (UniProt Q15528),-0.03,-0.008,0.047,-0.023,0.019,,0.017,-0.171,,
KCNK5 (UniProt O95279),0.059,-0.117,-0.044,,-0.408,-0.541,,0.193,-0.227,-0.007
MAP4K2 (UniProt Q12851),0.02,-0.143,-0.083,,,0.426,0.034,,-0.011,
KCT2 (UniProt Q8NC54),-0.015,-0.036,-0.044,-0.029,-0.074,0.021,0.032,0.039,-0.002,0.023
MAN2B2 (UniProt Q9Y2E5),-0.077,-0.027,,-0.012,0.022,-0.038,0.044,0.075,-0.026,
MCL1 (UniProt Q07820),-0.092,0.029,0.093,0.145,-0.12,-0.442 (active),-0.18,0.055,-0.249,-0.026
ITGA2B (UniProt P08514),0.004,0.086,-0.065,0.138,,0.074,-0.086,,0.033,-0.589 (active)
MELK (UniProt Q14680),0.072,-0.116,-0.019,0.061,,-3.59 (active),0.253,,-0.006,-0.079
MAP3K20 (UniProt Q9NYL2),0.04,0.075,0.033,0.064,,0.048,-0.042,-0.059,0,-0.02
ILF3 (UniProt Q12906),0.033,0.156,,,-0.203,,-0.13,0.045,,

Target,log2 fold change [1],log2 fold change (filanesib),log2 fold change (zotarolimus),log2 fold change (idasanutlin),log2 fold change (alisertib),log2 fold change [2],log2 fold change (gefitinib),log2 fold change [3],log2 fold change (lapatinib),log2 fold change (pictilisib)
MFSD8 (UniProt Q8NHS3),-0.236,,-0.062,-0.019,0.059,-0.07,,0.054,0.025,0.079
MAP3K20 isoform 2 (UniProt Q9NYL2),0.044,0.068,,0.407,,0.036,-0.003,-0.242,-0.121,
INTS5 (UniProt Q6P9B9),-0.02,-0.055,,0.045,-0.019,-0.111,-0.017,-0.004,0.13,
MED1 (UniProt Q15648),-0.051,0.116,0.042,0.056,-0.056,-0.063,-0.039,0.016,0.114,0.077
LAMP2 isoform 2 (UniProt P13473),-0.049,,0.022,0.017,-0.105,-0.027,-0.039,0.09,-0.104,0.075
LYN isoform 2 (UniProt P07948),-0.2,-0.212,-0.054,-0.027,,0.074,0.069,,-0.046,
IGFBP3 isoform 2 (UniProt P17936),0.176,-0.272,-1.02 (active),0.535,,-0.103,,,0.085,-0.085
MAPK14 (UniProt Q16539),0.024,-0.055,0.059,-0.361,-0.014,0.014,0.796 (active),0.303,-0.002,-0.05
KRAS isoform 2 (UniProt P01116),0.01,0.005,-0.033,0.099,0.029,0.037,0.015,0.033,-0.009,0.046
MCM10 (UniProt Q7L590),0.303,-0.192,,,-0.097,-0.103,-0.014,0.1,0.204,-0.118
IWS1 (UniProt Q96ST2),0.007,-0.013,-0.006,-0.105,-0.068,0.124,-0.055,0.055,-0.077,-0.011
IL10RB (UniProt Q08334),-0.161,0.299,,-0.008,,0.048,0.088,,0.011,0.025
LRFN1 (UniProt Q9P244),-0.054,0.151,0.031,,,0.025,,,-0.048,
MCCC2 (UniProt Q9HCC0),0.137,-0.07,0,-0.033,-0.057,-0.022,0.006,0.083,0.001,-0.031
KIF3B (UniProt O15066),-0.071,0.04,0.027,-0.252,-0.071,0.164,,0.04,0.035,-0.161
LUM (UniProt P51884),-0.151,0.169,0,-0.023,,-0.216,0.087,,0.067,
MAP2K5 (UniProt Q13163),0.206,,0.003,-0.117,,,,,,
